In PubChem BioAssay (NCI) one finds growth data, which are given here for 8 molecules.

SMILES strings stand for the structures. Compounds without any hit were thinned out: in the full panel of roughly 83,000, 20% have a hit.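 Percent growth is the endpoint: 0 to 100 indicates growth inhibition (40 means 60% inhibition), 0 means no net growth, and negative values indicate cell death.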 Values without a mark were called inactive. Activity calls are given as the source filed them. Rule for the calls: active = growth percent below 10; inactive = the rest.

Some test systems named below: SK-MEL-2 melanoma; EKVX NSCLC; SN12C renal; UO-31 renal; TK-10 renal; ACHN renal; A498 renal; CCRF-CEM leukemia; MOLT-4 leukemia; SR leukemia; RPMI-8226 leukemia; OVCAR-8 ovarian; OVCAR-5 ovarian; OVCAR-4 ovarian; SK-OV-3 ovarian; IGROV1 ovarian; OVCAR-3 ovarian; HS 578T breast; NCI/ADR-RES ovarian.
Common to all, as to assay: NCI-60 one-dose screen, 48 h (100 = growth as untreated, 0 = no growth, -100 = all killed)
What all share (details): 10 µM

For the molecule `CCN(CC)CCCOc1cccc2c1C(=O)c1cccc(OCCCN(CC)CC)c1C2=O`, the growth in the assay on SK-MEL-2 melanoma is 42.1%; with EKVX NSCLC, 54.5%; in the assay with SN12C renal it was 31.2%; in the assay with UO-31 renal it was 16%; with TK-10 renal, 38.8%; in the assay with ACHN renal it was 22.7%. For the same molecule, the growth in the assay on A498 renal was 46.4%; with CCRF-CEM leukemia, 25%; in the assay on MOLT-4 leukemia it was 4.98% (active); in the assay with SR leukemia it was 3.15% (active); with RPMI-8226 leukemia, 18.6%; with OVCAR-8 ovarian it was 28.1%. The growth in the assay on OVCAR-5 ovarian is 55.8%; with OVCAR-4 ovarian, 32.9%; in the assay on SK-OV-3 ovarian it was 41.5%; with IGROV1 ovarian it was 25.8%; in the assay with OVCAR-3 ovarian it was 35%; in the assay on HS 578T breast it was 58.4%. The growth in the assay on NCI/ADR-RES ovarian is 35.3%.
In the case of `CCOC(=O)c1cc(C(=O)c2cc(OC)cc(OC)c2)n2nc(C)ccc12`, the growth was 15.9% in the assay with SK-MEL-2 melanoma; 75.5% with EKVX NSCLC; 58.1% with SN12C renal; 44.9% in the assay with UO-31 renal; 65% in the assay on TK-10 renal; 60.5% in the assay on ACHN renal. Also, the growth in the assay on A498 renal is -1.92% (active); in the assay with CCRF-CEM leukemia it was 13.7%; in the assay with MOLT-4 leukemia it was 29.5%; in the assay on SR leukemia, 18.4%; in the assay on RPMI-8226 leukemia, 12.2%; in the assay on OVCAR-8 ovarian, 29.7%. The growth is 59.6% in the assay with OVCAR-5 ovarian; 56.6% with OVCAR-4 ovarian; 6.35% (active) with SK-OV-3 ovarian; 44.8% in the assay with IGROV1 ovarian; 1.01% (active) with OVCAR-3 ovarian; 36.4% with HS 578T breast. Besides, the growth with NCI/ADR-RES ovarian is 19.5%.
Turning to `CN(C)CCN(Cc1ccccc1)c1ccc2ccccc2n1`, the growth was 103% in the assay with SK-MEL-2 melanoma; 109% in the assay with EKVX NSCLC; 93.8% with SN12C renal; 76.2% with UO-31 renal; 93.1% in the assay on TK-10 renal; 95.8% with ACHN renal. The growth in the assay with A498 renal was 119%; in the assay with CCRF-CEM leukemia, 88.6%; in the assay on MOLT-4 leukemia, 104%; in the assay on SR leukemia it was 98.6%; in the assay on RPMI-8226 leukemia, 89.5%; in the assay with OVCAR-8 ovarian it was 102%. The growth with OVCAR-5 ovarian was 95%; in the assay on OVCAR-4 ovarian, 97.4%; with SK-OV-3 ovarian it was 97.2%; in the assay on IGROV1 ovarian it was 95.1%; with OVCAR-3 ovarian, 103%; with HS 578T breast, 92.4%. The growth with NCI/ADR-RES ovarian was 94.2%.
As for `CCNCC(=O)Nc1ccc(C(=O)OCC)cc1`, the growth with SK-MEL-2 melanoma was 102%; with EKVX NSCLC it was 104%; with SN12C renal it was 98.6%; with UO-31 renal it was 95%; with TK-10 renal it was 86.2%; in the assay with ACHN renal, 108%. Further, the growth in the assay with A498 renal is 86%; with CCRF-CEM leukemia it was 96.4%; in the assay with MOLT-4 leukemia, 87.5%; in the assay on SR leukemia it was 82.3%; in the assay with RPMI-8226 leukemia it was 104%; in the assay with OVCAR-8 ovarian, 103%. The growth is 103% with OVCAR-5 ovarian; 102% in the assay on OVCAR-4 ovarian; 99.8% in the assay on SK-OV-3 ovarian; 99.3% in the assay on IGROV1 ovarian; 99.9% with OVCAR-3 ovarian; 97.4% with HS 578T breast. The growth in the assay on NCI/ADR-RES ovarian was 103%.
Regarding `CCOC(=O)C(C)(c1ccccc1)c1ccccc1`, the growth in the assay on SK-MEL-2 melanoma was 114%; with EKVX NSCLC, 102%; in the assay on SN12C renal it was 102%; with UO-31 renal, 94%; in the assay with TK-10 renal, 102%; with ACHN renal, 112%. Also, the growth is 105% in the assay with A498 renal; 103% in the assay on CCRF-CEM leukemia; 109% with MOLT-4 leukemia; 100% with SR leukemia; 101% in the assay on RPMI-8226 leukemia; 105% in the assay on OVCAR-8 ovarian. The growth was 107% with OVCAR-5 ovarian; 111% with OVCAR-4 ovarian; 98.9% in the assay with SK-OV-3 ovarian; 106% in the assay with IGROV1 ovarian; 107% in the assay with OVCAR-3 ovarian; 111% in the assay with HS 578T breast. For the same molecule, the growth in the assay on NCI/ADR-RES ovarian is 106%.
`COc1cc(-c2nn(-c3cccc(NC(=O)NCCNC(=O)c4cccc(C(F)(F)F)c4)c3)cc2-c2ccncc2)ccc1Cl`: the growth in the assay on SK-MEL-2 melanoma was 21.5%; with EKVX NSCLC it was 60.1%; with SN12C renal, 75.2%; in the assay with UO-31 renal, 62.1%; in the assay on TK-10 renal, 90%; in the assay on ACHN renal, 48.4%. Besides, the growth with A498 renal is 33%; in the assay with CCRF-CEM leukemia it was 20.6%; with MOLT-4 leukemia, 27.3%; with SR leukemia, 10.4%; with RPMI-8226 leukemia, 21.4%; with OVCAR-8 ovarian, 44.1%. Moreover, the growth is 85.1% in the assay with OVCAR-5 ovarian; 49.4% with OVCAR-4 ovarian; 49.9% in the assay with SK-OV-3 ovarian; 57.3% in the assay with IGROV1 ovarian; 16.2% with OVCAR-3 ovarian; 24.1% in the assay with HS 578T breast. Also, the growth in the assay with NCI/ADR-RES ovarian is 80.3%.
In the case of `CCOC(=O)c1cc(C(=O)c2ccc(OC)c(OC)c2)n2c1ccc1ccc3cccnc3c12`, the growth with SK-MEL-2 melanoma was 19%; with EKVX NSCLC it was 78.6%; in the assay on SN12C renal, 62.1%; in the assay on UO-31 renal it was 44%; with TK-10 renal, 70.5%; in the assay with ACHN renal, 47.4%. For the same molecule, the growth was -5.4% (active) in the assay on A498 renal; 19.9% in the assay with CCRF-CEM leukemia; 33.8% in the assay on MOLT-4 leukemia; 23.1% in the assay with SR leukemia; 5.4% (active) in the assay with RPMI-8226 leukemia; 29% with OVCAR-8 ovarian. Further, the growth is 79.7% in the assay on OVCAR-5 ovarian; 59.2% with OVCAR-4 ovarian; 17.8% in the assay with SK-OV-3 ovarian; 46% with IGROV1 ovarian; 10.3% with OVCAR-3 ovarian; 25% with HS 578T breast. Further, the growth in the assay with NCI/ADR-RES ovarian is 21.6%.
For the molecule `CCOC(=O)c1cc(C(=O)c2cc(OC)c(OC)c(OC)c2)n2c1ccc1c3cccnc3ccc12`, the growth in the assay with SK-MEL-2 melanoma is 40.6%; in the assay with EKVX NSCLC, 93.3%; with SN12C renal, 78.7%; in the assay with UO-31 renal it was 69%; in the assay with TK-10 renal it was 85.3%; with ACHN renal, 76.2%. The growth was 60.6% in the assay on A498 renal; 62.7% in the assay on CCRF-CEM leukemia; 31.4% in the assay with MOLT-4 leukemia; 17.5% with SR leukemia; 61.8% in the assay on RPMI-8226 leukemia; 56.2% with OVCAR-8 ovarian. For the same molecule, the growth in the assay on OVCAR-5 ovarian is 91.9%; in the assay on OVCAR-4 ovarian it was 89.7%; in the assay on SK-OV-3 ovarian it was 78.1%; in the assay with IGROV1 ovarian, 67.8%; in the assay with OVCAR-3 ovarian, 61.5%; with HS 578T breast, 72.8%. Further, the growth in the assay on NCI/ADR-RES ovarian is 33.9%.
